Active and inactive are the calls of the source.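 How the source made its calls: active means a thermal shift above zero, meaning the compound raised the protein's melting temperature; inactive means the rest.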
target: Luciferin 4-monooxygenase (Photinus pyralis) (UniProt P08659); assay: Thermal Shift Assay for Inhibitors of FLuc (Firefly Luciferase, Photinus pyralis) in Absence of ATP; conditions: purified FLuc, SYPRO Orange thermal shift, no ATP; at 200 µM; active compounds read high
Text: Firefly (Photinus pyralis) luciferase (FLuc) is widely used as a reporter in biological assays. […] In order to determine if FLuc thermal stabilization parallels inhibitor potency, a fluorescence-based thermal denaturation assay was developed in this present study. An environmentally sensitive fluorescence dye, SYPRO Orange (Invitrogen, presently Life Technologies) was utilized to monitor the fluorescence change as a function of temperature. The dye preferentially binds to the hydrophobic regions of the protein, and its high signal-to-noise ratio, large Stokes shift and high excitation wavelength make it ideal for thermal shift application. In this assay, the melting temperature (Tm) (the inflection point of the protein melt transition) was assessed for each sample tested. Differences in the Tm between controls and compound-containing samples were determined (the thermal shift or delta Tm), and compounds were ranked by the degree of their thermal shift at the top concentration (200 uM). […] FLuc catalyzes light production in bioluminescent organisms. The reaction requires luciferin, ATP and O2 as substrate, and it includes the formation of a luciferyl-AMP intermediate and the subsequent production of light, AMP, oxyluciferin and CO2. In this study, PTC124 and analogues were evaluated for their potential to stabilize FLuc in the absence and presence of ATP. This particular BioAssay is in the absence of ATP. See related BioAssay "Thermal Shift Assay for Inhibitors of FLuc (Firefly Luciferase, Photinus pyralis) in the Presence of ATP" See [6] for more details on this assay and related studies. Welch, et al. PTC124 targets genetic disorders caused by nonsense mutations. Nature 447 (2007) 87-91. D.S. Auld, N. Thorne, W.F. Maguire, and J. Inglese, Mechanism of PTC124 activity in cell-based luciferase assays of nonsense codon suppression. […]
Assay Protocol: 1.8 uM FLuc was tested in Tris-acetate buffer (pH 7.6) or phosphate buffer saline (pH 7.4). […] Fluorescence intensity changes (Ex 490/Em 575 nm) were monitored with a charge-coupled device (CCD) camera. […]

Luciferin 4-monooxygenase (Photinus pyralis), sequence (P08659 whole entry, looked up): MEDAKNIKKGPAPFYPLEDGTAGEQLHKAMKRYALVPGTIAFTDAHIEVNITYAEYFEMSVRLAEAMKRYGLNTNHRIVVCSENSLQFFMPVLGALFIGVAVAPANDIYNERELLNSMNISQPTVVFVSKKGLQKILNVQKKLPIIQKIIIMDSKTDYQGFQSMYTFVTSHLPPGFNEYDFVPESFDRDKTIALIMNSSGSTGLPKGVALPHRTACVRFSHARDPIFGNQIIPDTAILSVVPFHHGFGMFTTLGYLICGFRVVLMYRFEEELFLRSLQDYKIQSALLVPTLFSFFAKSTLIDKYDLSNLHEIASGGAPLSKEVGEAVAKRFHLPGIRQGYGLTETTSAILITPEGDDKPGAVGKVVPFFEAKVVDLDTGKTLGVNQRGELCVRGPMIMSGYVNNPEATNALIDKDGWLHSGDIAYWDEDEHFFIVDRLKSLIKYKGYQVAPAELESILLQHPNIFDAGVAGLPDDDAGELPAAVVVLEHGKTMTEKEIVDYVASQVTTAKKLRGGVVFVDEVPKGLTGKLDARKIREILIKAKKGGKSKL

Thermal shift (delta Tm), active:
NC(=O)c1cccc(-c2noc(-c3ccccc3F)n2)c1 2.84 °C, O=C(O)c1ccc(-c2noc(-c3ccccc3F)n2)cc1 5.87 °C, Nc1ncnc2c1ncn2[C@@H]1O[C@H](COP(=O)(O)OC(=O)c2cccc(-c3noc(-c4ccccc4F)n3)c2)[C@@H](O)[C@H]1O 28.3 °C
